# Source: PubChem
# A selection follows.
# miR122 inh – miR-122 suppressors via Renilla sensor increase, primary screen, cell-based, Huh7 psiCHECK-miR122, Renilla luciferase, single point; 48 h; activation, % at 12.5 µM; 340,000 compounds, 0.14% hits;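 active = mean activation of 30% or more, with every replicate also reaching 30%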;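 also: 0% = median of neutral control wells and 100% = median of positive control wells; higher luciferase signal means stronger suppression of miR-122 activity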
# * hit, by the source's call.
SMILES,miR122 inh
Cc1ccc(-c2cnc3c(c2)C(=O)N([C@@H](C)CO)C[C@@H](C)[C@@H](CN(C)C(=O)c2ccncc2)O3)cc1,7
Cc1cc(C(=O)Nc2cccc3c2O[C@@H](CN(C)CC2CCCCC2)[C@@H](C)CN([C@H](C)CO)C3=O)n(C)n1,-97
C[C@H]1CN([C@@H](C)CO)S(=O)(=O)c2ccc(-c3ccccc3)cc2O[C@@H]1CN(C)Cc1ccccc1C(=O)O,-26
C[C@@H]1CN([C@@H](C)CO)S(=O)(=O)c2ccc(/C=C/c3ccccc3)cc2O[C@@H]1CN(C)C(=O)NC1CCCCC1,41*
Cc1ccc(-c2cnc3c(c2)C(=O)N([C@@H](C)CO)C[C@H](C)[C@@H](CN(C)Cc2ccccc2F)O3)cc1,-3
CC(C)C#Cc1ccc2c(c1)O[C@H](CN(C)Cc1ccncc1)[C@H](C)CN([C@H](C)CO)S2(=O)=O,-22
CCCN(C)C[C@@H]1Oc2cc(C#CCN(C)C)ccc2S(=O)(=O)N([C@H](C)CO)C[C@@H]1C,-5
C[C@H](CO)N1C[C@H](C)[C@@H](CN(C)C(=O)Cc2ccccc2)Oc2ncc(C#CC3(O)CCCC3)cc2C1=O,-4
Cc1noc(C)c1NC(=O)N(C)C[C@H]1Oc2ncc(C#CC3CCCCC3)cc2C(=O)N([C@H](C)CO)C[C@H]1C,3
CO[C@@H]1CN(C)C(=O)c2ccc(NC(=O)c3ccccc3)cc2OC[C@H](C)N(C)C[C@@H]1C,-3
CC(=O)N(C)C[C@H]1Oc2cc(C#CC3CCCCC3)ccc2S(=O)(=O)N([C@@H](C)CO)C[C@H]1C,13
C[C@H](CO)N1C[C@H](C)[C@H](CN(C)Cc2ccccc2F)Oc2ncc(/C=C/c3ccccc3)cc2C1=O,-3
C[C@H](CO)N1C[C@H](C)[C@H](CN(C)Cc2ccc(Cl)c(Cl)c2)Oc2c(NC(=O)Nc3ccc4c(c3)OCO4)cccc2C1=O,-91
COc1ccccc1CNS(=O)(=O)c1ccc(-c2cc(C)no2)cc1,-95
C[C@H]1CN([C@@H](C)CO)C(=O)c2cc(Br)cnc2O[C@H]1CN(C)Cc1ccccn1,3
C[C@H](CO)N1C[C@H](C)[C@H](CN(C)Cc2cccnc2)Oc2cc(C#C[C@@H](C)O)ccc2S1(=O)=O,7
COc1ccc(NC(=O)c2cccc(S(=O)(=O)Nc3ccc(Br)cc3)c2)cn1,-103
COc1ccc(NC(=O)Nc2ccc3c(c2)C(=O)N([C@@H](C)CO)C[C@H](C)[C@H](CN(C)Cc2ccc(C(F)(F)F)cc2)O3)cc1,-150
COc1cccc(NC(=O)N(C)C[C@H]2Oc3cc(C#Cc4ccccc4)ccc3S(=O)(=O)N([C@H](C)CO)C[C@@H]2C)c1,-19
CC(C)C#Cc1ccc2c(c1)O[C@@H](CN(C)C(=O)CC1CC1)[C@H](C)CN([C@H](C)CO)S2(=O)=O,3
CCC(=O)N(C)C[C@H]1Oc2cc(C#C[C@@H](C)O)ccc2S(=O)(=O)N([C@H](C)CO)C[C@H]1C,1
C[C@@H]1CN([C@H](C)CO)S(=O)(=O)c2ccc(-c3ccccc3)cc2O[C@@H]1CN(C)C(=O)c1ccc2c(c1)OCO2,36*
